For test [1], the system named is Plasmodium falciparum Sir2 (PF13_0152, Sir2A). Nature of the test: pfSir2 binders on small-molecule microarrays, primary screen, biochemical, small-molecule microarray, 635 nm fluorescence (AID 1098).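 Also: score merges spot fluorescence intensity with its signal-to-noise ratio.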 The following applies: small-molecule microarray binding, fluorescence 635 nm; higher = more signal.
A short description of test [2]: small-molecule microarray binders of probe aDKK1, primary screen, biochemical, biotinylated probe, 635/667 nm fluorescence (AID 1099).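 Also: score merges 667nm spot fluorescence with signal to noise across triplicate slides; reference of the scale not given here.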 The following applies: higher = more signal.
The nature of test [3]: small-molecule microarray binders of probe aCHRDL2, primary screen, biochemical, biotinylated probe, 635/667 nm fluorescence (AID 1100). Conditions: higher = more signal.
A short description of test [4]: splicing luciferase reporter signal modulators, primary screen, spliceosome inhibition project, cell-based, HEK293, splice +/- reporter (AID 1101).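 Also: HEK293 cells carrying a splicing-competent luciferase reporter gene; test concentration not given here.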 Conditions: luminescence, 24 h, higher = more signal, called active from +8 up or from −8 down. For orientation: In a reporter assay the amount or activity of a reporter protein is the signal.
The target in test [5] is Fibroblast growth factor 10 (Homo sapiens) (UniProt O15520). Nature of the test: FGF10 binders on small-molecule microarrays, primary screen, biochemical, small-molecule microarray, 635 nm fluorescence (AID 1102). Conditions: FGF10 binding, fluorescence 635 nm, higher = more signal.
Chain of Fibroblast growth factor 10 (Homo sapiens) (O15520 whole entry, looked up): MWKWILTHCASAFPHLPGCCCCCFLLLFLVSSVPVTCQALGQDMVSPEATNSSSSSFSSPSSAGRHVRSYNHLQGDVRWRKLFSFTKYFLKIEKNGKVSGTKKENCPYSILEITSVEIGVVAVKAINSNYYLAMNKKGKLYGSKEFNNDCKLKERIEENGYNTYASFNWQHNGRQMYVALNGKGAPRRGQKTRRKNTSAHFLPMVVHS
The subject of test [6] is glycogen synthase kinase-3 (GSK3A per assay name; protocol says GSK3B). The test is described as follows: GSK3 binders on small-molecule microarrays, primary screen, biochemical, small-molecule microarray, 635 nm fluorescence, GSK3A (AID 1103). Also: the record names both GSK3A and GSK3B. The following applies: small-molecule microarray binding, fluorescence 635 nm; higher = more signal.
Test [7] deals with Epidermal growth factor receptor (Homo sapiens) (UniProt P00533). Nature of the test: EGFR binders on small-molecule microarrays, primary screen, biochemical, small-molecule microarray, 635 nm fluorescence (AID 1104).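 Also: score merges 667 nm emission intensity with spot signal to noise over triplicate slides.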 Conditions: EGFR binding, higher = more signal.
Chain of Epidermal growth factor receptor (Homo sapiens) (P00533 whole entry, looked up): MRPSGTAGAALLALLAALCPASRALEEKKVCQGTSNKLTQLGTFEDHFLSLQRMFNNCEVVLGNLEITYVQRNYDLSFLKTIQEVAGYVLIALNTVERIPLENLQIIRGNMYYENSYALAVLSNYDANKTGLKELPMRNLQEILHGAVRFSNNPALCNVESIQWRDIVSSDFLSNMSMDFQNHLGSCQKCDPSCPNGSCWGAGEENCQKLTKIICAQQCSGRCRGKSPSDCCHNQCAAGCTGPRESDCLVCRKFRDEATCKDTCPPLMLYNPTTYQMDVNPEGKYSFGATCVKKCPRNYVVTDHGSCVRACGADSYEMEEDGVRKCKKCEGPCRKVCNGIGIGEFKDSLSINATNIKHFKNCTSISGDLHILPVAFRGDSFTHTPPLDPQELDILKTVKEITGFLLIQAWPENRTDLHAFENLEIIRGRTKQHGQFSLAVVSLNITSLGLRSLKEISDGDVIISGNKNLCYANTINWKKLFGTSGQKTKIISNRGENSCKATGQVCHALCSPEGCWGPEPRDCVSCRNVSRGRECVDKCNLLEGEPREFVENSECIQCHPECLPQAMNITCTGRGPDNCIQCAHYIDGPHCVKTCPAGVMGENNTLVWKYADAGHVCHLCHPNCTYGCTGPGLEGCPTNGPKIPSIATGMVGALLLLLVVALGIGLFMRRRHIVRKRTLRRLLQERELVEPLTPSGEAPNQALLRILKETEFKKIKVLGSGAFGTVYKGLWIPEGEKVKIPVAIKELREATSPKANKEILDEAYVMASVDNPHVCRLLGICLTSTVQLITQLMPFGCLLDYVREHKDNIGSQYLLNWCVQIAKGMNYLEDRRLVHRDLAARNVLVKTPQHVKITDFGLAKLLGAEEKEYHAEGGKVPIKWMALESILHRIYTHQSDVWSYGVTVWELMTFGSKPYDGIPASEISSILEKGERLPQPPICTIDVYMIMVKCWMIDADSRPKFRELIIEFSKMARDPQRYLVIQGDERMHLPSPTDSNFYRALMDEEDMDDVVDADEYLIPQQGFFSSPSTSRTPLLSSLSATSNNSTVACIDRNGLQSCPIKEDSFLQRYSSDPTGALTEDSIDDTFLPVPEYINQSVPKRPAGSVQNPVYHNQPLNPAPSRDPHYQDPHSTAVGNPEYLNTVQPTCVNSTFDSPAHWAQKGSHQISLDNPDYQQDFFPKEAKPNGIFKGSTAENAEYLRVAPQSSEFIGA
Test [8] deals with Follistatin-related protein 3 (Homo sapiens) (UniProt O95633). Nature of the test: FSTL3 binders on small-molecule microarrays, primary screen, biochemical, small-molecule microarray, 635 nm fluorescence (AID 1105).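 Also: score merges emission near 667 nm and signal to noise per printed spot across three slides.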 The following applies: FSTL3 binding, higher = more signal.
Chain of Follistatin-related protein 3 (Homo sapiens) (O95633 whole entry, looked up): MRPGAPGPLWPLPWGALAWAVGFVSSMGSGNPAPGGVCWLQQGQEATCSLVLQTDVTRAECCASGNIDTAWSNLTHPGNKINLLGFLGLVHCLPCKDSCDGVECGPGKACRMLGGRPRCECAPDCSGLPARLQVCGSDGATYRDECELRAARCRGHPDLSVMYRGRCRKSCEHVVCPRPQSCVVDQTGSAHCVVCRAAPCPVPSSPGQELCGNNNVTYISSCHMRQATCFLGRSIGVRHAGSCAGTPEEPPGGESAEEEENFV
The target in test [9] is Dickkopf-related protein 1 (Homo sapiens) (UniProt O94907). Nature of the test: DKK1 binders on small-molecule microarrays, primary screen, biochemical, small-molecule microarray, 635 nm fluorescence scan (AID 1106).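 Also: score merges emission near 667 nm with signal to noise over three replicate slides.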 Conditions: DKK1 binding, higher = more signal.
Chain of Dickkopf-related protein 1 (Homo sapiens) (O94907 whole entry, looked up): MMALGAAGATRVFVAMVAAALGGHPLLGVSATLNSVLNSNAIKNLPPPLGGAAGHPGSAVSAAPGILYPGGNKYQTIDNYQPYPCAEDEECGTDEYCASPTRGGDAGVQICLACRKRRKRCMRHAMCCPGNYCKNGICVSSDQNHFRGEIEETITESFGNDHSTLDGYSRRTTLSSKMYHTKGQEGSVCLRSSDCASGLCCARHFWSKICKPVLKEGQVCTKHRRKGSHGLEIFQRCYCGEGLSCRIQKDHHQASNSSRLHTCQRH
The subject of test [10] is Inhibin beta A chain (activin A). Nature of the test: INHBA (activin A) binders on microarrays, primary screen, biochemical, small-molecule microarray, 635 nm fluorescence scan (AID 1107).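 Also: mouse activin A protein probed at 4.33 µg/mL on printed slides; score merges bound-protein fluorescence near 667 nm with spot signal-to-noise.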 The following applies: small-molecule microarray binding, higher = more signal.

For eleven compounds, composite z-score and z-score results are on record in PubChem BioAssay.

Active and inactive are the calls of the source.

For `C=CC[C@]12N=C(c3ccc(OCCCO)cc3)O[C@H]1c1ccccc1N(CCS(=O)(=O)c1ccccc1)C2=O`, the composite z-score in test [1] turned out to be 1.43; in test [2], 0.419; in test [3] it was 0.777; in [5], 0.374; in [6], 1.3; in [7] it was 0.595. For the same compound, the composite z-score is 1.11 in test [8], 0.694 in [9] and 1.26 in test [10]. Further, in test [4], the z-score was -2.04 (inactive).
For the compound `Cc1c(NC(=O)/C(C#N)=C/c2cccc([N+](=O)[O-])c2)c(=O)n(-c2ccccc2)n1C`, the composite z-score was 0.141 in [1]; -0.123 in test [2]; -0.413 in test [3]; 0.455 in [5]; 0.797 in test [6]; 0.53 in test [7]. Also, the composite z-score turned out to be 0.53 in [8], 0.561 in [9] and 0.107 in test [10]. Also, the z-score in [4] is -0.911 (inactive).
As to `CC(C)(C)OC(=O)CC[C@@]1(C(=O)N2CCCCC2)N=C(c2ccc(OCCCO)cc2)O[C@@H]1c1ccccc1`, the composite z-score in test [1] is 1.74; in test [2] it was 0.555; in test [3], 0.452; in test [5], 1.46; in test [6], 1.3; in test [7] it was 0.197. Also, the figures for the composite z-score in test [8], in test [9] and in test [10] were 0.858, -0.219 and 0.6, respectively. Also, the z-score in test [4] is 0.0826 (inactive).
For the compound `CCOC(=O)C1=CC[C@@H](c2ccccc2)N(S(=O)(=O)c2ccc(C)cc2)[C@H]1c1ccc(CC)cc1`, the composite z-score in test [1] came out at 0.375; in [2] it was 0.961; in test [3] it was 0.538; in [5], 0.393; in test [6], 1.17; in test [7] it was 0.221. Also, the values for the composite z-score in test [8], in test [9] and in [10] were 0.395, -0.112 and 0.965, respectively. Further, in test [4], the z-score was 0.425 (inactive).
Regarding `COc1cc(OC)c(C(O)C2C=CC3C(=O)NC(=O)C3N2Nc2ccccn2)cc1Br` (stereo not given), the composite z-score in test [1] is 0.968; in test [2], 0.615; in [3], 0.483; in [5], 0.689; in test [6] it was 0.398; in [7] it was 0.807. In addition, the figures for the composite z-score in test [8], in [9] and in [10] were 0.835, 0.815 and 0.811, respectively. In test [4], the z-score is 0.893 (inactive).
Consider `COCCOC(=O)N1C(=O)[C@@]2(c3cc(C#CC4=CCCCC4)ccc31)[C@H](C(N)=O)[C@H]1C(=O)O[C@H](c3ccccc3)[C@H](c3ccccc3)N1[C@@H]2c1ccc(O)cc1`, for which the composite z-score worked out at 1.61 in test [1]; 0.0331 in test [2]; 0.275 in test [3]; 1.15 in [5]; 0.96 in test [6]; 0.586 in [7]. The composite z-score in [8] was 0.829; in test [9], 0.318; in test [10], 0.787. For the same compound, in test [4], the z-score is -1.18 (inactive).
For the compound `CCN(CC)c1ccc(N2CC=CC34O[C@@H]5/C=C\CCC(C)OC(=O)C5[C@H]3C(=O)N(CCCCCO)[C@@H]4C2=O)cc1` (stereo not given in full), the composite z-score in test [1] is -1.01; in test [2], -0.0549; in test [3], 0.288; in [5] it was -0.976; in test [6], -1.02; in [7] it was -0.518. Further, the composite z-score in [8] was -0.669; in test [9], -0.555; in test [10] it was 0.306. Also, the z-score in [4] was 0.292 (inactive).
Consider `COc1ccc([Si](C)(C)[C@@H]2[C@@H](CC(=O)N3CCC[C@H]3CO)O[C@]3(C(=O)N(Cc4cccc(I)c4)c4ccccc43)[C@H]2C)cc1`, for which the composite z-score in [1] came out at 0.541; in [2], 0.0446; in test [3] it was 0.0665; in test [5], 1.05; in [6], 1.13; in test [7] it was 1.2. The composite z-score in test [8] was determined as 1.44; in test [9], 1.92; in [10] it was 0.946. Besides, the z-score in test [4] was -0.404 (inactive).
For the compound `C=C(CCCC)C(=O)CC[C@H](OC(=O)c1cccnc1)c1ccc(OCCO)cc1`, the composite z-score is 0.142 in [1]; -0.117 in test [2]; 0.27 in test [3]; -0.0659 in test [5]; -0.0084 in [6]; -0.317 in test [7]. The composite z-score in test [8] is -0.173; in test [9] it was 0.183; in test [10], 0.877. Further, the z-score in test [4] is 0.98 (inactive).
As to `C=CCOC(=O)[C@H]1[C@@H]2C(=O)O[C@@H](c3ccccc3)[C@@H](c3ccccc3)N2[C@@H](c2ccc(OCCOC(=O)[C@H]3C[C@H]4C(=O)N[C@@H](CCCCN(C)C)C(=O)N4[C@H]3c3cccc(OCCO)c3)cc2)[C@]12C(=O)Nc1ccc(I)cc12`, the composite z-score was 0.79 in test [1]; -0.267 in test [2]; -0.254 in test [3]; 1.32 in test [5]; 1.16 in test [6]; 0.527 in [7]. Also, the composite z-score in test [8] is 1.46; in test [9], 1.07; in test [10], 1.11. For the same compound, the z-score in [4] was 1.52 (inactive).
On to `COCCOC(=O)N1C(=O)[C@@]2(c3cc(C#CC4(O)CCCCCC4)ccc31)[C@H](C(=O)Nc1nc3ccccc3s1)[C@H]1C(=O)O[C@H](c3ccccc3)[C@H](c3ccccc3)N1[C@@H]2c1ccccc1OCCO`, for which the composite z-score in test [1] is 1.07; in test [2], 0.199; in [3], 0.365; in test [5], 1.3; in test [6], 1.29; in test [7] it was 0.38. In addition, the composite z-score in [8] is 1.05; in test [9], 0.287; in [10], -0.0079. The z-score in test [4] was -0.616 (inactive).
